Vif-A3F inh = qHTS for Inhibitors of Vif-A3F Interactions: qHTS | AID 602313, 2012 | HeLa A3F-eYFP + Vif (tagged APOBEC3F with the HIV-1 protein that degrades it), YFP fluorescence increase | hit rate 0.2% among 390,000 | Potency, µM (highest dose often 46.1 µM), without a hit: at the highest dose activity, negative = active; further: % of control where 0% means no effect; nearly all actives have a fitted effect of over 65% in size
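HeLa cells stably expressing Vif plus C-terminally eYFP-tagged A3F were seeded, incubated overnight at 37 deg C, dosed with compound, incubated overnight again at 37 deg C. Yellow fluorescence (Ex 488/Em 500-530) reported blocked Vif-mediated A3F-eYFP degradation.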
Eya2 inh = qHTS Assay for Inhibitors of the Phosphatase Activity of Eya2 | AID 488837, 2010 | hit rate 0.006% among 330,000 | recombinant Eya2, OMFP fluorescence dephosphorylation (OMFP is methylfluorescein phosphate) | Protein phosphatase EYA2 (Homo sapiens), O00167 | Potency, µM (top dose mostly 76.9 µM), for inactives: top-dose activity, negative = inhibition, most hits filed as inhibitors; further: on the % scale 0 is the no-effect control and ±100 the full control effect
Target sequence (O00167 whole entry, looked up): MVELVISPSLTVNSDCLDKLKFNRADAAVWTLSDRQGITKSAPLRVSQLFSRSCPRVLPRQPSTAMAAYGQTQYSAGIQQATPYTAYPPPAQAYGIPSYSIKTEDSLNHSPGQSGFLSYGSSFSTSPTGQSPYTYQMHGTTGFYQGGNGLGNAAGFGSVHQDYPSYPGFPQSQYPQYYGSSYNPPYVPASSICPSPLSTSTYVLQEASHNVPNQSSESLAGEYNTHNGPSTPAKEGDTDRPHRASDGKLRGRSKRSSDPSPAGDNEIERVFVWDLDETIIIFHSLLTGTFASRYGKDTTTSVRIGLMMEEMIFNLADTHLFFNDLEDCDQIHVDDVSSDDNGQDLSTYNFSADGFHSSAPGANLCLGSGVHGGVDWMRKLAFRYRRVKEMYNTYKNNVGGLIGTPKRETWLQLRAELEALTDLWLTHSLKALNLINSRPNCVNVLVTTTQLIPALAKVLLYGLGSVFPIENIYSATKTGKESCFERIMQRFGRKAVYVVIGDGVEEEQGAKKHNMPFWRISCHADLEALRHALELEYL
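Eya2 (0.2 uM) preincubated 10 min at ambient with compound, then OMFP substrate added at 50 uM; 10 min reaction in 50 mM HEPES pH 7.5, 50 mM NaCl, 5 uM MgCl2, 0.05% BSA, 1 mM DTT. Fluorescence read at Ex 485/Em 525 nm.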
S-ASM inh = Inhibitors of Secretory Acid Sphingomyelinase (S-ASM): qHTS | Sphingomyelin phosphodiesterase (Homo sapiens), P17405 | placental ASM, HMU-PC fluorogenic substrate, 60 min | Potency, µM (doses to about 57.5 µM), for inactives: at the top dose activity change, negative = inhibition, usual class: inhibitors | hit rate 0.006% among 340,000
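Fluorogenic HMU-PC substrate (9 uM final) is turned over by placental ASM in 60 min at 37 C after a 10 min compound preincubation. Reaction ended by alkaline stop (pH 10), with fluorescence read at 386/447 nm.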
Vif-A3G inh = qHTS for Inhibitors of Vif-A3G Interactions: qHTS; DNA dC->dU-editing enzyme APOBEC-3G (Homo sapiens), Q9HC16; HeLa A3G-eYFP + Vif (tagged APOBEC3G with the HIV-1 protein that degrades it), YFP fluorescence, overnight; Potency, µM (series often up to 46.1 µM), for the others: at the highest dose activity, negative = active, most hits filed as inhibitors; hit rate 0.076% among 410,000; AID 602310, 2012; further: on the % scale 0 is the no-effect control and ±100 the full control effect; nearly all actives have a fitted effect of over 60% in size
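Read-out is eYFP fluorescence (Ex 488/Em 500-530) from Vif-expressing HeLa A3G-eYFP cells; more signal means A3G escaped Vif-mediated degradation. Cells plated overnight, compound pinned in, incubated overnight at 37 deg C.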
Rango dissoc inh = qHTS Assay for Inhibitors of RanGTP induced Rango (Ran-regulated importin-beta cargo) - Importin beta complex dissociation | Snurportin-1 (Homo sapiens) + GTP-binding nuclear protein Ran (Homo sapiens) + Importin … | Potency, µM (top dose mostly 46.1 µM), without a hit: top-dose activity change, negative = inhibition | AID 540253, 2011 | Biochemical FRET Rango-importin beta, RanGTP-induced dissociation | hit rate 0.071% among 340,000; calls by dose curve; further: % of control where 0% means no effect; nearly all actives have a fitted effect of over 45% in size
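Compounds sat 5 min at room temperature with 0.1 uM Rango biosensor plus 0.25 uM importin beta, then FRET pre-read. RanGTP-RCC1 (0.6 uM Ran, 2mM GTP, 0.2 uM RCC1) added for 45 min, and the CFP/YFP post-read measured blocked complex dissociation.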
Rango complex inh = qHTS Assay for Inhibitors of Rango (Ran-regulated importin-beta cargo) - Importin beta complex formation | Rango CFP/YFP FRET sensor + importin beta, 45 min | Importin subunit beta-1 (Homo sapiens), Q14974 | Potency, µM (highest dose often 92.2 µM), inactives show at the top dose inhibition of complex formation | hit rate 0.031% among 340,000; calls by dose curve;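 further: 0% = DMSO wells and 100% = buffer wells lacking importin beta; nearly all actives have a fitted effect of over 15% in size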
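Inhibition scored from the CFP 486 nm/YFP 530 nm FRET ratio 45 min after adding 0.125 microM importin beta to 50 nM Rango biosensor preincubated 5 min with compound (room temperature, PBS with DTT, Tween-20, BSA). No-importin wells as positive control.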
* marks the source's active call; other numbers are inactive results; ? = inconclusive; / = no result shown. Hits are enriched below; roughly 0.34% of the tested compounds scored in any of these assays. Unless noted, the call rests on the fitted dose curve; in most records, active means well fitted curve in the direction sought with a large enough effect; inconclusive means small, poorly fitted or top-dose-only effect, or another doubt; inactive means no such curve, though single readings can be large; an effect the other way counts as inactive or inconclusive. Potency means the concentration at half of the fitted maximal effect.

SMILES	Vif-A3F inh	Eya2 inh	S-ASM inh	Vif-A3G inh	Rango dissoc inh	Rango complex inh
O=C(NCc1cccc(F)c1)c1cccc2c1C(=O)c1ccc(N3CCCC3)cc1S2(=O)=O	?	12.4%	-14.4%	?	?	?
COc1ccc(OC)c(NC(=O)Cn2cnc3onc(-c4ccc(Cl)cc4)c3c2=O)c1	-9.1%	/	/	1.26µM*	/	/
O=C(NCc1cc(C(F)(F)F)ccc1Cl)c1cccc2c1C(=O)c1ccc(N3CCOCC3)cc1S2(=O)=O	10µM*	10.0%	-2.4%	2.9%	?	?
CCOC(=O)c1ccc(NC(=S)Nc2cccc(C)n2)cc1	11.2µM*	-7.0%	-1.9%	2.7%	16.5%	0.5%
CCN(Cc1cccc(S(=O)(=O)O)c1)c1ccc(C(=C2C=CC(=[N+](CC)Cc3cccc(S(=O)(=O)O)c3)C=C2)c2ccc(O)cc2S(=O)(=O)O)cc1	/	/	/	6.8%	/	/
O=C(NCc1ccc(OC(F)(F)F)cc1)c1cccc2c1C(=O)c1ccc(N3CCC(Cc4ccccc4)CC3)cc1S2(=O)=O	?	-1.0%	-6.2%	-9.0%	?	?
O=C(NCCc1ccc(F)cc1)c1cccc2c1C(=O)c1ccc(N3CCC(Cc4ccccc4)CC3)cc1S2(=O)=O	?	7.2%	-3.9%	?	?	?
O=C(NCc1cc(C(F)(F)F)ccc1Cl)c1cccc2c1C(=O)c1ccc(N3CCCCC3)cc1S2(=O)=O	-4.9%	-12.6%	-11.8%	-10.3%	?	?
COc1cccc(C(=O)Nc2ccc3nc(SCC(=O)N4CCc5ccccc54)sc3c2)c1	-12.8%	/	/	-5.4%	/	/
CC1CCN(c2ccc3c(c2)S(=O)(=O)c2cccc(C(=O)NCc4cccc(F)c4)c2C3=O)CC1	?	-27.7%	-7.6%	20µM*	?	?
CCCCCCCCCCCCCCCC[n+]1ccc(C)c2ccccc21	/	/	/	-11.0%	/	/
O=C(CCS(=O)(=O)c1cc2c(cc1Cl)NC(=O)CO2)NCCc1ccc(Cl)cc1	4.6%	/	/	3.3%	/	/
CCOC(=O)CC1=C(C(=O)OCC)C(c2ccc(OC)c(OC)c2)C(C#N)=C(N)O1 (stereo unspecified)	1.3%	0.7%	-0.2%	0.3%	-9.8%	?
O=C(NCc1ccco1)c1cccc2c1C(=O)c1ccc(N3CCC(Cc4ccccc4)CC3)cc1S2(=O)=O	10µM*	9.5%	-13.6%	?	?	?
N#CC1=C(S)N(c2ccccc2)C(c2ccc(-c3cccc(Cl)c3)o2)NC1=O (stereo unspecified)	7.08µM*	-3.3%	-4.1%	-5.9%	-21.1%	-0.9%
C1=Nc2ccccc2/C1=C/c1ccccc1	/	/	/	-2.3%	/	/
O=C(NCc1cccc(F)c1)c1cccc2c1C(=O)c1ccc(N3CCC(Cc4ccccc4)CC3)cc1S2(=O)=O	31.6µM*	?	-3.9%	11.2µM*	?	?
CCOC(=O)CC1=C(C(=O)OCC)C(c2cc(OC)c(OC)cc2OC)C(C#N)=C(N)O1 (stereo unspecified)	5.6%	-2.4%	9.5%	-3.0%	14.6µM*	?
CC(C)(C)n1ncc2c(=O)n(Cc3cccc(C(F)(F)F)c3Cl)cnc21	/	/	/	-2.1%	/	/
O=C(NCc1cccc(C(F)(F)F)c1)c1cccc2c1C(=O)c1ccc(N3CCC(Cc4ccccc4)CC3)cc1S2(=O)=O	22.4µM*	31.8%	-0.5%	?	?	?
N=C1/C(=C\c2ccc(Br)o2)C(=O)N=C2SC(CC(=O)N3CCCCC3)=NN12	?	7.1%	-6.8%	5.8%	6.51µM*	?

High-throughput results deposited in PubChem by National Center for Advancing Translational Sciences (NCATS).
